TEAD-YAP inh: TEAD-YAP interaction inhibition; HEK-TIYL cells, TEAD-Gal4/YAP UAS-luciferase luminescence; inhibition, % at 9.12 µM; hit rate 1.4% among 640,000; in the data active = inhibition above about 32%;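 also: 0% = median of test compound wells and 100% = reference inhibitor wells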
MITF primary: blocks human microphthalmia-associated transcription factor; O75030; AlphaScreen MITF homodimerization, bead proximity signal; inhibition, % at 2.6 µM; hit rate 0.91% among 650,000; AID 1259374; in the data active = inhibition above about 50%;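 also: 0% = vehicle wells with protein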
Target sequence (O75030 whole entry, looked up): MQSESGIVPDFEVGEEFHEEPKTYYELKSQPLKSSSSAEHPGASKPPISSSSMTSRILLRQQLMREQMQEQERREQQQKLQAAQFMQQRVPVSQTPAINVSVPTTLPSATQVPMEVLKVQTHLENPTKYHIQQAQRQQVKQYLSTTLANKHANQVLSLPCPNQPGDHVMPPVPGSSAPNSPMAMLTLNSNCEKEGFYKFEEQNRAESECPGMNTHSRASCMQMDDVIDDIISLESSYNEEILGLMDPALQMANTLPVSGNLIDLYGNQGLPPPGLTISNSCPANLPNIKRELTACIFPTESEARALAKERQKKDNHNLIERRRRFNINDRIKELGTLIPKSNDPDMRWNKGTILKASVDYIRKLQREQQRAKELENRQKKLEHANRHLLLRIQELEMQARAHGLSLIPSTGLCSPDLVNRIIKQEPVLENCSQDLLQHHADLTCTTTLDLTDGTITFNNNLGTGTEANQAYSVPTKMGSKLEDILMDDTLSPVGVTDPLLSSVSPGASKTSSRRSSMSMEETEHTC
GPR151 activ: human GPR151 activation | Q8TDV0 | PathHunter beta-arrestin GPR151 cells, luminescence | activation, % at 11.2 µM | hit rate 1% among 650,000 | AID 1508602; in the data active = activation above about 4.9%;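 also: 0% = median of compound wells and 100% = cells with positive control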
FBW7 activator: activators of human E3 ligase FBW7; Q969H0; AlphaScreen FBW7–phospho-cyclin E peptide binding, activator screen; normalized activity (activation), % at 26.1 µM; hit rate 0.13% among 650,000; AID 1259310; in the data active = normalized activity above about 1.9%;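 also: purified mutant Fbw7 with reduced substrate affinity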
MITF confirm: human MITF inhibition, confirmation. AID 1259372. hit rate 16% among 4,700. shares compounds with MITF primary. inhibition, % at 2.6 µM. AlphaScreen MITF homodimerization, biotin/His-MITF beads;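 active = inhibition above a cutoff derived from the DMSO control wells, cut at about 28% in these data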;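 also: 0% = MITF dimer wells with DMSO only; inhibitors lower the bead chemiluminescence by keeping MITF from dimerizing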
AS interf DR: AlphaScreen optical interference, dose response counter-screen; AID 1259373; shares compounds with MITF primary; IC50, µM; AlphaScreen optical interference counterscreen, cell-free; hit rate 6% among 480; call rule not given here
AS interf ctr: optically interferes with AlphaScreen signal | LysRS AlphaScreen counterscreen, signal interference, triplicate | hit rate 7.6% among 4,700 | inhibition, % at 2.6 µM | AID 1259376 | shares compounds with MITF primary;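 active = inhibition above a cutoff derived from the DMSO control wells, cut at about 30% in these data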
* hit, by the source's call; · = no result shown. Hits are enriched below; roughly 3.5% of the tested compounds scored in any of these assays.

SMILES | TEAD-YAP inh | MITF primary | GPR151 activ | FBW7 activator | MITF confirm | AS interf ctr | others
CCOC(=O)c1ccc(OCC(O)CN2CCCC2)cc1 (stereo not given) | -3 | 52* | 4 | 0 | 10 | 8
C=CCOc1ccc(/C(O)=C2/C(=O)C(=O)N(Cc3cccnc3)C2c2ccc(C)cc2)c(C)c1 (stereo not given) | -6 | -17 | 0 | 0 | · | ·
Cc1nc([N+](=O)[O-])cn1CC(=O)Nc1ccc(F)c(Cl)c1 | 12 | 53* | 2 | 0 | -6 | -4
Cn1nc(Oc2ccc(-c3ccccc3)cc2)c(=O)n(C)c1=O | -9 | 80* | -1 | 0 | 16 | 9
CN1CCN(CCOCCOc2cccc(Br)c2)CC1 | 10 | 72* | -1 | 0 | 5 | 5
O=C1c2ccccc2C(=O)N1CCCCN(C(=O)c1cc([N+](=O)[O-])ccc1Cl)c1ccc(Cl)cc1 | 11 | 68* | 0 | 0 | 6 | 11
O=C(Cn1cnc2ccccc2c1=O)NCCC(=O)N1CCCCC1c1cccnc1 (stereo not given) | 0 | 3 | 0 | 0 | · | ·
COc1ccc(-c2noc(CN(C)CCOc3ccccc3)n2)c(OC)c1OC | -11 | 3 | 0 | 0 | · | ·
NS(=O)(=O)c1ccc(N=Cc2cc3c(cc2[N+](=O)[O-])OCO3)cc1 | -2 | 64* | 1 | 0 | 56* | 9 | AS interf DR=>6.5
CN(C)CCCN1C(=O)C(=O)/C(=C(\O)c2ccccc2)C1c1ccco1 (stereo not given) | -1 | 75* | 0 | 0 | -4 | -12
CCn1ccnc1CN1CCCC(CNS(=O)(=O)c2cccc3cccnc23)C1 (stereo not given) | 0 | 22 | 0 | 0 | · | ·
CCc1ccc(CN2CCN(S(=O)(=O)CC)CC2)cc1 | -9 | 51* | 3 | 0 | 25 | 17
Cn1ccc(CC(=O)N2CCCC(C(=O)Nc3ccc(-c4ccco4)cc3)C2)c1 (stereo not given) | -5 | 9 | -2 | 0 | · | ·
CCOCc1ccc(O)c2ncccc12 | 88* | 98* | 0 | -2 | 82* | 101*
CC(C)CC(c1nnnn1CC1CCCO1)N1CCN(c2cccc(Cl)c2)CC1 (stereo not given) | 2 | 84* | 0 | 0 | 3 | 9
O=C(Nc1nc(CC(=O)N2CCc3ccccc3C2)cs1)C1CC1 | 13 | 59* | 1 | 0 | -2 | -1
Cc1ccc(NC(=O)c2sccc2-n2cccc2)cc1 | 8 | 59* | 1 | 0 | 5 | 17
O=C(CNCCN1CCCCC1)Nc1ccccc1N1CCOCC1 | -5 | 86* | 2 | 0 | 5 | 12
C=CCN1C(=O)C(CC(=O)Nc2ccc(OC)cc2)N(Cc2ccc(OC)cc2)C1=S (stereo not given) | -6 | 8 | -1 | 0 | · | ·
COc1cccc(CN2CCC(N3CCCCCC3)CC2)c1OC | 7 | 13 | 0 | 0 | · | ·
COC(=O)C1=CN(CC23CC4CC(CC(C4)C2)C3)C=C(C(=O)OC)C1c1ccc(F)cc1 | -3 | 65* | 0 | 0 | -2 | -2
Cc1ccccc1Nc1nc(C(F)(F)F)c(-c2ccc(F)cc2)s1 | -46 | 13 | -1 | 1 | · | ·
CN(C)c1cc(N/N=C/c2cc(Cl)ccc2O)nc(N(C)C)n1 | -2 | -6 | 4 | 0 | · | ·
O=[N+]([O-])c1ccc(CN2CCN(Cc3ccc4c(c3)OCO4)CC2)s1 | 4 | 56* | 1 | 0 | 7 | 4
O=C(COc1ccc(F)cc1)N/N=C/c1ccc(Cl)cc1 | 6 | -2 | -1 | 0 | · | ·
SMILES | TEAD-YAP inh | MITF primary | GPR151 activ | FBW7 activator | MITF confirm | AS interf ctr | others
O=C(Nc1cc(S(=O)(=O)O)cc2cc(S(=O)(=O)O)cc(O)c12)c1ccccc1 | -3 | 81* | -1 | 0 | 60* | 10 | AS interf DR=>6.5
Cc1ccc(S(=O)(=O)n2ccn(CC(=O)NCCc3ccccc3)c2=O)cc1 | -6 | -8 | 2 | 0 | · | ·
Cc1nc2ccccc2n1CC1CCN(C(=O)CN2C(=O)CCC2=O)CC1 | -2 | 65* | 0 | 0 | 5 | 22
CN(C)CCNCCOCCOc1ccccc1-c1ccccc1 | 5 | 0 | -1 | 0 | · | ·
CC(=O)Nc1ccccc1NC(=O)c1cc([N+](=O)[O-])ccc1Cl | 3 | -4 | 1 | 0 | · | ·
Cn1nc(-c2ccc(Cl)cc2)nc2c(=O)n(C)c(=O)nc1-2 | -48 | 14 | -8 | 0 | · | ·
C/C(=N\NC(=O)c1ccccc1[N+](=O)[O-])c1ccc(C(C)(C)C)cc1 | -5 | 10 | 0 | 0 | · | ·

High-throughput results from PubChem BioAssay.
